Test results as given in PubChem BioAssay AID743101 (Vanderbilt Specialized Chemistry Center, 2013).
Active and inactive are the calls of the source.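 Rule for the calls: active = calcium signal above 60% of the peak acetylcholine response at the M5 receptor, called a positive modulator; inactive = the rest.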

Target: Muscarinic acetylcholine receptor M4 (Homo sapiens) (UniProt P08173)
Assay: off-target M4 muscarinic potentiation – cell-based, CHO-K1 hM4/Gqi5, Fluo-4 calcium flux, ACh EC20, counter-screen for M5 PAM project (AID 743101)
Conditions: Fluo-4, ACh EC20, at 30 µM (top of the series); % max ACh response: at the top concentration

Muscarinic acetylcholine receptor M4 (Homo sapiens), sequence (P08173 whole entry, looked up): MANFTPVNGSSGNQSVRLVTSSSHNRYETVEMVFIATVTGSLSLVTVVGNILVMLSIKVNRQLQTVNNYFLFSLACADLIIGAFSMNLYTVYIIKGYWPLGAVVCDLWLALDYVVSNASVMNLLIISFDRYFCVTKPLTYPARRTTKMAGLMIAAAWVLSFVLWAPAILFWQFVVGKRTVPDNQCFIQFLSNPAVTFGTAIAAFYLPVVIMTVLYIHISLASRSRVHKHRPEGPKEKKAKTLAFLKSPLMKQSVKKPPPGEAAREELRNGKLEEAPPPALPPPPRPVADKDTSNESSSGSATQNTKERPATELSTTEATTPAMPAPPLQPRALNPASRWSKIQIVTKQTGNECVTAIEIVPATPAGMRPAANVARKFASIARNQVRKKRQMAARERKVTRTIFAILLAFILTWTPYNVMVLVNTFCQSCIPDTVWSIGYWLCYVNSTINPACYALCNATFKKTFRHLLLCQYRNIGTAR

Structure (SMILES)	% max ACh response
CCN(C(=O)C1CCN(S(=O)(=O)c2ccc(OC)cc2)CC1)[C@H](C)c1ccccc1	20.8 (inactive)
CCN(Cc1ccccc1)C(=O)C1CCN(S(=O)(=O)c2ccc3c(c2)OCCO3)CC1	13.2 (inactive)
CCN(Cc1ccccc1Cl)C(=O)C1CCN(S(=O)(=O)c2ccc3[nH]ncc3c2)CC1	16.6 (inactive)
CCN(Cc1ccccc1C(F)(F)F)C(=O)C1CCN(S(=O)(=O)c2ccc3cn[nH]c3c2)CC1	19.4 (inactive)
CCN(Cc1ccccc1C(F)(F)F)C(=O)C1(F)CCN(S(=O)(=O)c2ccc3[nH]ncc3c2)CC1	29.4 (inactive)
CCN(C(=O)C1CCN(S(=O)(=O)c2ccc(-n3cccn3)cc2)CC1)[C@H](C)c1ccccc1	18.2 (inactive)
CCCN(Cc1ccccc1C(F)(F)F)C(=O)C1CCN(S(=O)(=O)c2ccc3[nH]ncc3c2)CC1	44.8 (inactive)
CCN(Cc1ccccc1)C(=O)C1CCN(S(=O)(=O)c2ccc3[nH]ncc3c2)CC1	18.4 (inactive)
CCN(C(=O)C1CCN(S(=O)(=O)c2ccc3[nH]ncc3c2)CC1)[C@H](C)c1ccccc1	18.1 (inactive)
CCN(Cc1ccccc1)C(=O)C1CCN(S(=O)(=O)c2ccc3cn[nH]c3c2)CC1	15.7 (inactive)
CCN(Cc1ccccc1C(F)(F)F)C(=O)C1CCN(S(=O)(=O)c2ccc3[nH]ncc3c2)CC1	29.7 (inactive)
